Laboratory results: PubChem BioAssay
This is one part of the list. Values without a mark were called inactive. Active and inactive are the calls of the source. Rule as the data show it, unless noted: active = inhibition above about 13%; inactive = the rest.

System: not listed separately
Assay: VP16-driven transactivation reporter suppression – cell-based, luminescence, HEK293, counter-screen for COUP-TFII antagonist project (AID 687007)
Details: HEK293 Gal4-VP16 luciferase reporter, at 8.5 µM, hits give high values

Compound | inhibition
Cn1nccc1C(=O)NC1CCCc2c1cnn2-c1ccccc1F (stereo not given) | 1.97%
CCN(CC)S(=O)(=O)c1ccc(N(C)Cc2ccc(C(F)(F)F)cc2)nc1 | -6.6%
COc1ccc(CC(=O)Nc2nc(-c3ccc(F)c(F)c3)cs2)cc1OC | 2.71%
COc1cccc(CNc2nc(NCc3ccccc3OC)nc3ccsc23)c1 | 2.96%
OC[C@@H]1CN(Cc2ccc(-c3ccccc3)cc2)C[C@H](n2cnc3c(NC4CCCC4)ncnc32)O1 | 4.62%

Target: COUP transcription factor 2 (Homo sapiens) (UniProt P24468)
Assay: retest of COUP-TFII reporter suppressors – cell-based, luciferase reporter, HEK293, triplicate, confirmation (AID 687008;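 active = mean inhibition over three repeats above a set limit taken from the earlier primary screen, cut at about 38% in these data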;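 also: 100% = cells given the luciferase reporter alone without the COUP-TF2 vector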)
Details: HEK293 NGFI-A luciferase reporter, luminescence; at 8.5 µM; hits give high values

Chain of COUP transcription factor 2 (Homo sapiens) (P24468 whole entry, looked up): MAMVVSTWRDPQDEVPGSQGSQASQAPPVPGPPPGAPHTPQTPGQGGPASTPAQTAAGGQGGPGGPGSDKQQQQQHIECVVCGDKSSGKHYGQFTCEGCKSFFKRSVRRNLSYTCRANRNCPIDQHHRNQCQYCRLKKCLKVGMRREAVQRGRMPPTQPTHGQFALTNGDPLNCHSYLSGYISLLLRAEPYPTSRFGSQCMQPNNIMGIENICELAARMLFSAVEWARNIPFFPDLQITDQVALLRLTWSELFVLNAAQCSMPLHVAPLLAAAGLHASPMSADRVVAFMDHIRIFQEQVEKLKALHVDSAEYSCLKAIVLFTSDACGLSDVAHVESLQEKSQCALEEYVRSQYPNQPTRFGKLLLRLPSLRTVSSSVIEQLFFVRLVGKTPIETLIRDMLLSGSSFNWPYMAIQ

Compound | inhibition
Cn1nccc1C(=O)NC1CCCc2c1cnn2-c1ccccc1F (stereo not given) | 66.8% (active)
CCN(CC)S(=O)(=O)c1ccc(N(C)Cc2ccc(C(F)(F)F)cc2)nc1 | 22.6%
COc1ccc(CC(=O)Nc2nc(-c3ccc(F)c(F)c3)cs2)cc1OC | 55.4% (active)
COc1cccc(CNc2nc(NCc3ccccc3OC)nc3ccsc23)c1 | 18.9%
OC[C@@H]1CN(Cc2ccc(-c3ccccc3)cc2)C[C@H](n2cnc3c(NC4CCCC4)ncnc32)O1 | 63.3% (active)
